JMJD2A Tudor inh: JMJD2A Tudor domain (human) inhibition | O75164 | AlphaScreen JMJD2A-Tudor / H3K4me3 peptide binding | Potency, µM (top dose mostly 114 µM), for inactives: at the highest dose activity change, negative = inhibition, hits mostly inhibitors | 390,000 compounds, 4.4% hits | AID 504339; further: on the % scale 0 is the no-effect control and ±100 the full control effect; nearly all actives have a fitted effect of over 50% in size
HP1b binding inh: blocks HP1-beta chromodomain binding to methylated histone tails; AID 540317; P83916; 390,000 compounds, 0.56% hits; Potency, µM (highest dose often 114 µM), without a hit: at the highest dose activity change, negative = inhibition, hits mostly inhibitors; AlphaScreen HP1-beta / biotin-H3K9me3 peptide binding; further: nearly all actives have a fitted effect of over 70% in size
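AlphaScreen: HP1-beta (50 nM) preformed 30 min with biotin-H3(1-18)K9me3 peptide (50 nM) in PBS pH 7.4, 0.01% Tween-20. Compound added for 30 min at RT, then streptavidin donor/nickel chelate acceptor beads (10 ug/mL) for 30 min.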
Sfp inh: Sfp phosphopantetheinyl transferase inhibition. Q9F4F7. Biochemical Sfp PPTase activity, qHTS. Potency, µM, for inactives: largest response in the series, negative = inhibition, most hits filed as inhibitors. 310,000 compounds, 3.5% hits;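 further: the enzyme is Sfp with the accession as filed and its product quenches rhodamine fluorescence; 0% = enzyme reaction without inhibitor and -100% = no enzyme wells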
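Reaction rates are the 30-min fluorescence difference (ex 525, em 598 nm) in wells containing 15 nM Sfp, 5 uM rhodamine-CoA and 12.5 uM BHQ-2-YbbR at pH 7.6 with 10 mM MgCl2.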
TDP1 block: blocks human tyrosyl-DNA phosphodiesterase 1. Q9NUW8. recombinant TDP1, AlphaScreen DNA substrate cleavage. Potency, µM (doses to about 130 µM), without a hit: at the highest dose activity change, negative = inhibition, most hits filed as inhibitors. 350,000 compounds, 0.28% hits. AID 485290; further: on the % scale 0 is the no-effect control and ±100 the full control effect; nearly all actives have a fitted effect of over 40% in size
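E. coli-derived human Tdp1, 1 nM final. Cpd preinc 15 min RT; substrate 15 nM final, 5 min RT; AS bead mix 10 ug/ml final, 10 min RT. Signal loss = tyrosine-FITC cleavage. No-enzyme wells = max signal.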
G9a inh: inhibitors of human histone lysine methyltransferase G9a | Q96KQ7 | G9a H3K9 monomethylation, AlphaScreen, 2 h | Potency, µM (titrated, usually from 102 µM), for inactives: at the highest dose activity, negative = inhibition, actives largely listed as inhibitors | 350,000 compounds, 8.8% hits | AID 504332; further: on the % scale 0 is the no-effect control and ±100 the full control effect; nearly all actives have a fitted effect of over 75% in size
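Step 1: enzyme (final 20 nM) with compound, 15 min RT. Step 2: substrate peptide 500 nM and SAM 20 uM, 2 h RT. Step 3: anti-H3K9me1 antibody and AlphaScreen beads, 10 min, then plate read.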
BAZ2B inh: blocks human BAZ2B; AID 504333; Q9UIF8; AlphaScreen BAZ2B-H3K14Ac peptide displacement; 360,000 compounds, 4.4% hits; Potency, µM (doses to about 114 µM), without a hit: at the top dose activity change, negative = inhibition, most hits filed as inhibitors; further: on the % scale 0 is the no-effect control and ±100 the full control effect; nearly all actives have a fitted effect of over 60% in size
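BAZ2B (50 nM) with biotin-H3(5-23)K14Ac peptide (50 nM) in PBS pH 7.4, 0.01% Tween-20, preformed 30 min, then compound 30 min at room temperature; top concentration 110uM. AlphaScreen streptavidin donor/nickel chelate acceptor beads (10 ug/mL final), 20 min dark, signal read.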
* hit, by the source's call; ? = inconclusive; . = not tested or not shown; [ ] = remark or other dose. Rows were chosen to be rich in hits. Some 12% of all compounds tested hit in one or more screens of this group. The call rests on the fitted dose curve; in most records, active means well fitted curve in the direction sought with a large enough effect; inconclusive means small, poorly fitted or top-dose-only effect, or another doubt; inactive means no such curve, though single readings can be large; an effect the other way counts as inactive or inconclusive. Potency means the concentration at half of the fitted maximal effect.

SMILES | JMJD2A Tudor inh | HP1b binding inh | Sfp inh | TDP1 block | G9a inh | BAZ2B inh
CN(C)CCCN(C(=O)c1cc(Cl)sc1Cl)c1nc2cc3c(cc2s1)OCO3 | ? | 0% | -5% | 7% | 50µM* | ?
COCCN1CCn2c(nc3cc(NC(=O)Cn4nc(C)c5ccccc5c4=O)ccc32)C1 | -15% | 24% | -14% | . | ? | 10%
O=C(OCc1c(F)cccc1Cl)c1cccc(S(=O)(=O)N2CCOCC2)c1 | 17% | 57% | . | -4% | 8%[12.7 µM] | 10%
CC(=O)OC[C@H]1O[C@@H](O/N=C/[C@@H](C)[C@H](OCc2ccccc2)C(C)C)[C@H](OC(C)=O)[C@@H](OC(C)=O)[C@@H]1OC(C)=O | . | . | 1% | 4% | 50µM* | -9%
COc1ccc(OC)c(NC(=O)COC(=O)c2cc3c(s2)CCC3)c1 | 28µM* | 14µM* | -22% | 2.8µM* | . | 10µM*
CC(C)Oc1ccc(S(=O)(=O)N2CCCCC2)cc1NC(=O)CC1OC(=O)c2ccccc21 (centres undefined) | -15% | -1% | . | 1% | -7%[0.501 µM] | 9%
O=C(Nc1cccnc1N1CCOCC1)c1cc2ccccc2oc1=O | 2% | 17% | 0% | 6% | -12% | 11%
O=C(N/N=C/c1ccccn1)c1ccc(Cl)cc1 | -28% | 24% | 32µM* | 3%[56.1 µM] | ? | 1%
COc1ccc2cc(Br)ccc2c1CC(=O)NC(C)C | -6% | 23% | 10% | 6% | 5% | -3%
CCc1cc(-c2n[nH]c(C)c2-c2ccccc2Cl)c(O)cc1OC | ? | 7% | 12% | . | 40µM* | ?
CC(=O)c1ccc(NC(=S)N2CCCCCC2)cc1 | -3% | 32% | 7% | 3% | -30% | -26%
CCN1C(=O)/C(=C/c2nc3ccccc3c(=O)n2-c2ccccc2)c2ccccc21 | ? | 3% | -12% | 5% | 3%[59 µM] | 3%
COc1cc(C)ccc1OCCOCCOc1c(C)cc(C)cc1Br | 126% | 155% | 2% | -11% | 68%[59 µM] | 116%
C/C(=N/NC(=O)CNS(=O)(=O)c1ccc(C)cc1)c1cccc([N+](=O)[O-])c1 | -12% | 29% | 5% | 1% | 7% | -4%
CCN(CC(=O)NC(=O)NCc1ccco1)Cc1nc2ccccc2c(=O)[nH]1 | -27% | 15% | 50µM* | 7% | ? | -36%
C=C(C)CSC1=C(C#N)C(c2ccsc2)CC(=O)N1 (centres undefined) | -14% | 11% | 28µM* | 7% | 3%[12.7 µM] | 15%
O=C(Nc1ccccc1N1CCCC1)c1ccc(Br)o1 | ? | 5% | -1% | 0% | 4.5µM* | ?
O=C(/C=C/c1ccco1)Nc1nnc(-c2ccco2)s1 | -14% | 29% | 6% | -5% | 10% | 2%
COc1ccccc1Cn1c(-c2ccco2)nc2nc3ccccc3nc21 | 0% | 21% | . | . | . | .
S=C(NCCCc1cnc[nH]1)NCCCN(Cc1ccc(Cl)cc1)c1ccc(Br)cc1 | 4.5µM* | 32µM* | . | . | . | .
CC1Cc2ccccc2N1C(=O)CSc1ncc(-c2ccc(F)cc2)n1C (centres undefined) | 56µM* | ? | -12% | 0% | ? | 28µM*
COc1ccccc1CNc1cc(-c2ccoc2)ncn1 | . | . | 28µM* | . | 1%[0.501 µM] | .
COc1cccc(NC(=O)CN2C(=O)C(=O)N(C3CCCC3)C2=O)c1 | -1% | 9% | . | -1% | . | .
COc1ccc(N2CSC3=C(C#N)C(c4cccs4)CC(=O)N3C2)cc1 (centres undefined) | -12% | 9% | 2.2µM* | -4% | 2.8µM* | 50µM*
Cc1cccc(OC(C)C(=O)Nc2nc(-c3ccncc3)cs2)c1 (centres undefined) | -5% | 22% | . | 2% | 35µM* | 5%
SMILES | JMJD2A Tudor inh | HP1b binding inh | Sfp inh | TDP1 block | G9a inh | BAZ2B inh
Cc1cc(C)c(S(=O)(=O)Nc2ccc(N(C)C)cc2)c(C)c1-n1cnnn1 | ? | -27% | -3% | . | 3.5µM* | 40µM*
Cc1nc(NC(=O)/C=C/c2ccco2)sc1C | -33% | -7% | 71µM* | -3% | ? | ?
CC(C)(C)NC(=O)C(c1ccccn1)N(C(=O)C1CSC(=O)C1)c1cccc(F)c1 (centres undefined) | -10% | 39% | 15% | -5% | -2%[59 µM] | -14%
COC1C(OC(=O)/C=C/C=C/C=C/C=C/C(=O)O)CCC2(CO2)C1C1(C)OC1CC=C(C)C (centres undefined) (tested in a mixture with another compound) | -6% | 28% | . | . | . | .
CCOC(=O)N1CCN(c2c(NCCCN(C)c3ccccc3)c(=O)c2=O)CC1 | -25% | 26% | 14% | 4% | ? | -6%
CCOC(=O)c1ccc(NC(=O)c2nccnc2C(=O)O)cc1 | 40µM* | 15% | -26% | 4% | 28µM* | ?
CCOC(=O)C1=C(C)N=c2s/c(=C\c3cccn3C)c(=O)n2C1c1cccc(OC)c1OC (centres undefined) | ? | -29% | 16µM* | 2% | ? | ?
COc1ccccc1N1CCN(C(=O)CSc2ncccc2-c2nc3ccccc3[nH]2)CC1 | -31% | 39% | 3% | 2% | 45µM* | -36%
O=C(CNc1cccc([N+](=O)[O-])c1)NC(=O)NC1CCCCC1 | -20% | 11% | . | 4% | . | .
COc1ccccc1OCC(=O)N/N=C/c1cccc2cccnc12 | 56µM* | 29% | 5% | 2% | . | 35µM*
COc1ccc2cc(C(=O)C3CCCN(C(=O)c4cnn(C(C)C)c4)C3)ccc2c1 (centres undefined) | 18µM* | 4% | 17% | 5% | 2% | -22%
CCC(C(=O)O)N1C(=O)/C(=C/C(C)=C/c2ccccc2)SC1=S (centres undefined) | ? | ? | ? | 3% | ? | ?
CSS(=O)(=O)c1cccc2cccnc12 | 3.2µM* | 3% | 20µM* | . | 0.28µM* | 14µM*
O=C(Nc1ccc2nc(SCC(=O)N3CCCc4ccccc43)sc2c1)c1cccc(Cl)c1 | -14% | 28% | . | -2% | -15%[59 µM] | -12%
O=C(Nc1cccc(F)c1)N1CCCC2(CCN(S(=O)(=O)c3ccccc3)CC2)C1 | . | . | 14% | . | 7%[12.7 µM] | .
O=C(O)c1c[nH]ccc1=O | 7.1µM* | -32% | -14% | 0% | ? | ?
O=C(O)C1=C[C@H](c2ccc(C(F)(F)F)cc2)C[C@H](OCCCCO)O1 | -16% | 1% | . | . | . | .
O=C(CN1CCCCC1)Nc1cccc(Cl)c1 | 5% | 36% | 18% | 1% | -9% | -14%
CC1(c2ccc(OC(F)F)cc2)NC(=O)N(CC(=O)Nc2ccccc2)C1=O (centres undefined) | 9% | 10% | 19% | . | 21% | -10%
C=CCSC1=C(C#N)C(c2ccc(C(C)C)cc2)CC(=O)N1 (centres undefined) | -29% | 0% | 45µM* | 0% | 45µM* | -4%

Screening results (PubChem BioAssay)
